This passage reports z-score and composite z-score results from PubChem BioAssay.

Test [1] can be described thus: optical density shifts of acrAB sulA E. coli – strain DRC41, OD650, 48 h, E. coli filamentation inducer project, primary screen (AID 1152).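 Note: E. coli MC1000 strain DRC41 lacking acrAB efflux pump and sulA.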 As to conditions: higher = more signal, called active from +8 up or from −8 down.
Test [2] is described as follows: probe aLefty1 binding on compound microarray – biochemical, small-molecule microarray, 635/667 nm fluorescence, primary screen (AID 1153).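 Note: score merges spot fluorescence with signal-to-noise ratio from the scanned slide images.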 As to conditions: higher = more signal.
A short description of test [3]: plasmodial surface anion channel blockers, osmotic lysis – cell-based, P. falciparum Indochina, OD700, 1 h, primary screen (AID 1154). As to conditions: P. falciparum Indochina infected RBC osmotic lysis, higher = more signal, called active from +8 up or from −8 down.
The nature of test [4]: plasmodial surface anion channel blockers, osmotic lysis – cell-based, P. falciparum Indochina, OD700, 2 h, primary screen (AID 1155).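 Note: lysis reports solute entry through the parasite surface anion channel PSAC.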 As to conditions: P. falciparum Indochina infected erythrocytes, higher = more signal, called active from +8 up or from −8 down.
Test [5] is described as follows: changes in parasitized red cell lysis, either direction – P. falciparum Indochina, OD700, 3 h, PSAC antagonist project, primary screen (AID 1156). As to conditions: P. falciparum-infected erythrocytes, osmotic lysis, higher = more signal, called active from +8 up or from −8 down.
The nature of test [6]: plasmodial surface anion channel blockers, osmotic lysis – cell-based, P. falciparum Indochina, OD700, 18 h, primary screen (AID 1157). As to conditions: P. falciparum Indochina infected erythrocytes, osmotic lysis OD700, 18 h; higher = more signal, called active from +8 up or from −8 down.
The nature of test [7]: S6 kinase pathway phospho-S6 level changes – cell-based, A549, cytoblot, luminescence, serum-stimulated, primary screen (AID 1158).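 Note: serum-stimulated A549 lung adenocarcinoma cells; signal is phosphorylated S6 detected by cytoblot immunostaining with HRP secondary.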 As to conditions: 5 h, higher = more signal.
Test [8] addresses NADPH oxidase 2 (Homo sapiens) (UniProt P04839). The experiment in a line: compounds shifting NOX2 Amplex Red fluorescence – cell-based, HEK293-NOX2, PMA-stimulated, NOX inhibitor project, primary screen (AID 1159). Note: test concentration not given here. As to conditions: 45 min, higher = more signal, called active from +8 up or from −8 down.
In test [9] the target is NADPH oxidase 4 (Homo sapiens) (UniProt Q9NPH5). The test can be described thus: compounds shifting NOX4 Amplex Red fluorescence – cell-based, HEK293-NOX4, tetracycline-induced, NOX inhibitor project, primary screen (AID 1160). As to conditions: HEK293-NOX4, Amplex Red H2O2 fluorescence, 45 min; higher = more signal, called active from +8 up or from −8 down.
In test [10] the target is NADPH oxidase 5 (Homo sapiens) (UniProt Q96PH1). The experiment in a line: compounds shifting NOX5 Amplex Red fluorescence – cell-based, HEK293-NOX5, NOX inhibitor project, primary screen (AID 1161). As to conditions: HEK293-NOX5, ionomycin, 45 min, higher = more signal.
The nature of test [11]: compound effects on lung adenocarcinoma cell viability – A549, calcein-AM fluorescence, 48 h, basal, profiling panel (AID 1162). Note: test concentration not given here. As to conditions: higher = more signal.
Test [12] in a line: compound effects on differentiated 3T3-L1 adipocyte viability – cell-based, 3T3-L1 adipocytes, calcein-AM fluorescence, 48 h, basal, profiling panel (AID 1163). Note: test concentration not given here. As to conditions: 3T3-L1 adipocytes viability, higher = more signal.
A short description of test [13]: compound effects on hepatocellular carcinoma cell viability – HepG2, calcein-AM fluorescence, 48 h, basal, profiling panel (AID 1164). Note: test concentration not given here. As to conditions: higher = more signal.
Test [14] in a line: compound effects on multiple myeloma cell viability – MM1S, calcein-AM fluorescence, 48 h, basal, profiling panel (AID 1165). Note: test concentration not given here. As to conditions: higher = more signal.
A short description of test [15]: calcein-AM signal in unstimulated myeloma cells – cell-based, calcein-AM fluorescence, 48 h, PK04 Diversity Set, profiling panel (AID 1166).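 Note: cells grown under basal conditions without added stimulus; test concentration not given here.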 As to conditions: RPMI8226 myeloma viability, higher = more signal.
A short description of test [16]: JC-1 mitochondrial signal, unstimulated HepG2 cells – cell-based, JC-1 fluorescence, 24 h, 100 nL compound, profiling panel (AID 1167). Note: test concentration not given here. As to conditions: HepG2 mitochondrial potential, higher = more signal.
Test [17] is described as follows: JC-1 mitochondrial signal, unstimulated adipocytes – cell-based, JC-1 fluorescence, 3T3-L1 adipocytes, 24 h, 100 nL compound, profiling panel (AID 1168). Note: test concentration not given here. As to conditions: JC-1 mitochondrial fluorescence, higher = more signal, called active from +8 up or from −8 down.
The nature of test [18]: JC-1 mitochondrial signal, unstimulated myeloma cells – cell-based, JC-1 fluorescence, RPMI8226, 24 h, 100 nL compound, profiling panel (AID 1169). Note: test concentration not given here. As to conditions: JC-1 mitochondrial potential fluorescence, higher = more signal.
Test [19] in a line: JC-1 mitochondrial signal, unstimulated MM1S myeloma – cell-based, JC-1 fluorescence, 24 h, 100 nL compound, profiling panel (AID 1170). Note: test concentration not given here. As to conditions: MM1S mitochondrial potential, higher = more signal.
Test [20] in a line: resazurin metabolic signal in A549 cells – cell-based, resazurin fluorescence, 24 h, PK04 Diversity Set, profiling panel (AID 1171). Note: test concentration not given here. As to conditions: A549 viability, higher = more signal, called active from +8 up or from −8 down. Background: Resazurin is reduced to fluorescent resorufin, in cell work by metabolically active cells.

Values joined by “and” are separate entries in the source; they are usually repeats but may differ in a detail not shown here. Equal entries are not always repeated. Active and inactive are the calls of the source.

Sequence of NADPH oxidase 5 (Homo sapiens) (Q96PH1 whole entry, looked up): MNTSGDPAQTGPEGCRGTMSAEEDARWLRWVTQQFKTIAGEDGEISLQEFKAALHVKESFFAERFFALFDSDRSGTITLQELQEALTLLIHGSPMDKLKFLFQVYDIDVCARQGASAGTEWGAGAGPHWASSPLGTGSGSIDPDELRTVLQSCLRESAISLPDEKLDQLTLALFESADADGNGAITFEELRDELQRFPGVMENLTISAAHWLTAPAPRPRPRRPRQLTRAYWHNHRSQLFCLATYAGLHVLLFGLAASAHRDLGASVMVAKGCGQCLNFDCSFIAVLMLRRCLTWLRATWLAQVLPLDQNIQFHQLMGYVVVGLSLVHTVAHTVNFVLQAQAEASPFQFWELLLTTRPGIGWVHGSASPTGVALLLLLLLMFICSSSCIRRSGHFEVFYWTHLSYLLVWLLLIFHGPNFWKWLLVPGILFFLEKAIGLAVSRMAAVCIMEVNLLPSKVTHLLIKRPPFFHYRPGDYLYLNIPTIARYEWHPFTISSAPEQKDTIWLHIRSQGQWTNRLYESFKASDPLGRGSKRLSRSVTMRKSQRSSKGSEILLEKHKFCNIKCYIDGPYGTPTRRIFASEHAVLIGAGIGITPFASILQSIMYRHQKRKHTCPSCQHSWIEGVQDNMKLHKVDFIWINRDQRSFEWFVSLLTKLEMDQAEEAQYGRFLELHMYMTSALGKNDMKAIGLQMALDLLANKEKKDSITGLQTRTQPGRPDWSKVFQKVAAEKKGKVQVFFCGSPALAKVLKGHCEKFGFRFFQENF
Sequence of NADPH oxidase 4 (Homo sapiens) (Q9NPH5 whole entry, looked up): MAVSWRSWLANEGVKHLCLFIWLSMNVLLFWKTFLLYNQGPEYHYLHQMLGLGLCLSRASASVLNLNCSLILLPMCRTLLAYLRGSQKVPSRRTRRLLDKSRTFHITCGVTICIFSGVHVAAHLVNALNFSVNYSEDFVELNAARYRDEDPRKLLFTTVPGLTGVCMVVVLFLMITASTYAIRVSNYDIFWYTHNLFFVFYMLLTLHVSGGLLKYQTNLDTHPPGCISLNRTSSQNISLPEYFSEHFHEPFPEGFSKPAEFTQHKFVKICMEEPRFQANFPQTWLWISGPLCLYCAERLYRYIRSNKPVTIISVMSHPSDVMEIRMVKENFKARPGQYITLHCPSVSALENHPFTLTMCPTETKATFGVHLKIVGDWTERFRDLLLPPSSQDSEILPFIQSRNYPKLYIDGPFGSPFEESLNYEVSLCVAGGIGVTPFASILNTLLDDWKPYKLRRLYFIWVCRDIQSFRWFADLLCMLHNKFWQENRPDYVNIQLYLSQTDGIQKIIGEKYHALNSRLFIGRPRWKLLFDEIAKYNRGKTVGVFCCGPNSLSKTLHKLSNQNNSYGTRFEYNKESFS
Sequence of NADPH oxidase 2 (Homo sapiens) (P04839 whole entry, looked up): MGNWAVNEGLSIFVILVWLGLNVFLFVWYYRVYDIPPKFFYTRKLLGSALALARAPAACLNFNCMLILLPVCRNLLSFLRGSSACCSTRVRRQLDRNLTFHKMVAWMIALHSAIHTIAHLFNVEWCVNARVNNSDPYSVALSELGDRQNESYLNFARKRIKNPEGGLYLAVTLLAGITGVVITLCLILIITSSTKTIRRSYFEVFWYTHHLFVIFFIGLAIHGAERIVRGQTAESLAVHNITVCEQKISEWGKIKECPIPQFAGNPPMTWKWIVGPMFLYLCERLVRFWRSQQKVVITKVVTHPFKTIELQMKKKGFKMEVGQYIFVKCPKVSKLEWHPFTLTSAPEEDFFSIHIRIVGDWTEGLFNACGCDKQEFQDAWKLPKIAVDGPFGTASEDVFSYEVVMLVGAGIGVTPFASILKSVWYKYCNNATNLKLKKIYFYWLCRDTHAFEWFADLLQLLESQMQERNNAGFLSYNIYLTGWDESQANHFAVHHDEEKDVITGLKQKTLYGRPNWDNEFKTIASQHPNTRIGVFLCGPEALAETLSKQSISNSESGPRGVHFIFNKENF

As to `C=CCN(Cc1ccccc1)C(=O)C1N(C(C)(C)CO)C(=O)C2C(C(=O)O)C3C=CC21O3` (stereo not given), the z-score in test [1] was -0.511 (inactive) and 1.45 (inactive); in test [3], 0.0247 (inactive) and -0.244 (inactive); in test [4] it was 0.0843 (inactive) and -0.355 (inactive); in test [5], -1.15 (inactive) and -0.742 (inactive); in test [6], -0.255 (inactive) and -0.354 (inactive); in test [7], 0.0613 and -0.122. The z-score in test [8] was 0.515 (inactive) and 0.043 (inactive); in test [9], 0.0722 (inactive) and 0.185 (inactive); in [10], 0.793 and -0.0303; in test [11] it was -0.535 and -0.297; in [12], -0.355 and 0.134; in [13], -1.11 and 0.0167. Also, the z-score in test [14] is 0.0296 and 1.03; in test [15], 0.0867 and -0.103; in [16], -0.955 and -0.123; in [17], 0.0762 (inactive) and -0.264 (inactive); in [18], 0.248 and 0.652; in test [19] it was -0.16 and -0.15. The z-score in test [20] is -0.363 (inactive) and 0.344 (inactive). Further, in test [2], the composite z-score is -0.144 and -0.779.

As to `Cc1cc2c(nc1C)CCCN2CC(O)CN1CCCc2nc(-c3ccc(Br)cc3)ccc21` (stereo not given), the z-score in [1] is -0.402 (inactive) and -0.327 (inactive); in [3] it was 12.1 (active) and 8.25 (active); in [4], 1.55 (inactive) and 0.974 (inactive); in test [5], 1.59 (inactive) and 1.02 (inactive); in [6] it was 0.739 (inactive) and 0.394 (inactive); in test [7], 0.0832 and -0.44. The z-score was 1.74 (inactive) and 1.1 (inactive) in test [8]; -1.98 (inactive) and -1.54 (inactive) in test [9]; -2.82 and -2.56 in [10]; -0.243 and -0.599 in test [11]; 0.929 and 0.303 in test [12]; -0.749 and -0.129 in test [13]. Besides, the z-score in test [14] was 0.916 and -1.24; in test [15], -2.13 and -0.178; in test [16], 0.36 and 0.768; in test [17] it was -0.855 (inactive) and -1.29 (inactive); in [18], 0.144 and -0.0117; in test [19], -0.488 and 0.538. The z-score in [20] is -0.347 (inactive) and 0.0661 (inactive). Further, the composite z-score in test [2] is 0.585 and 0.584.

Consider `C=C[C@@H](C)[C@@H](O)c1ccc(O)c2ccccc12`, for which the z-score in test [1] was -0.433 (inactive) and 0.891 (inactive); in test [3] it was 0.837 (inactive) and 2.36 (inactive); in test [4], -0.0805 (inactive) and 0.389 (inactive); in test [5], -0.718 (inactive) and 0.0336 (inactive); in [6], 0.205 (inactive) and 1.19 (inactive); in test [7], -0.565 and 0.273. Moreover, the z-score in test [8] was -5.58 (inactive) and -5.73 (inactive); in test [9], -0.616 (inactive) and -1.33 (inactive); in [10], 1.95 and 1.31; in test [11] it was 0.799 and -0.778; in test [12], -0.468 and 0.56; in test [13], -0.165 and -1.36. Besides, the z-score is -2.83 and -2.76 in test [14]; -1.07 and -1.45 in test [15]; -2.11 and -2.44 in test [16]; -0.672 (inactive) and -0.253 (inactive) in [17]; -0.994 and -0.39 in test [18]; -1.51 and -1.39 in [19]. Moreover, in [20], the z-score was -0.852 (inactive) and -0.3 (inactive). Also, in [2], the composite z-score is -0.194 and -0.0851.

In the case of `O=C1[C@H]2[C@H]3[C@H](O)[C@H](O)CC(=NOCc4ccccc4)[C@H]3CC[C@H]2C(=O)N1Cc1ccccc1`, the z-score is -0.925 (inactive) in test [1]; 5.58 (inactive) in test [3]; 0.42 (inactive) in test [4]; 0.224 (inactive) in test [5]; -0.456 (inactive) in test [6]; 0.741 in [7]. Besides, the z-score in test [8] is -1.14 (inactive); in [9], -2.92 (inactive); in test [10] it was -2.42; in test [11], -0.85; in [12], 1.18; in [13], -0.977. Besides, the z-score in test [14] is -0.695; in [15], -1.69; in test [16] it was 1.09; in test [17], -0.0708 (inactive); in test [18], 0.00736; in test [19], -1.48. Moreover, in [20], the z-score is 0.51 (inactive). This molecule showed a composite z-score in [2] of 0.0037.

For the molecule `C=CCN(Cc1ccccc1)C(=O)C(c1cccs1)N(C(=O)/C=C\C(=O)O)c1ccc(CCO)cc1` (stereo not given), the z-score in [1] was 0.906 (inactive) and 0.383 (inactive); in test [3], 0.149 (inactive) and -0.674 (inactive); in [4], -0.36 (inactive) and 0.526 (inactive); in test [5] it was 0.0823 (inactive) and -0.0781 (inactive); in test [6], 0.283 (inactive) and 0.306 (inactive); in test [7], 1.84 and 0.284. Besides, the z-score in [8] is -0.228 (inactive) and -0.269 (inactive); in [9] it was -0.353 (inactive) and -0.512 (inactive); in [10], -0.0714 and -0.0433; in test [11], -0.636 and -0.0917; in test [12] it was 0.0605 and -0.16; in [13] it was 0.391 and 0.373. In addition, the z-score in test [14] was 1.49 and 1.81; in [15], 0.586 and 0.894; in test [16], 1.26 and 0.706; in test [17], 0.645 (inactive) and 1.1 (inactive); in test [18], 0.648 and 0.272; in test [19] it was -1.19 and -0.751. Besides, in [20], the z-score is -0.29 (inactive) and -0.14 (inactive). Also, the composite z-score in test [2] is -0.0449 and -0.314.

For the molecule `C=CC[C@@H](O)c1ccc(O)c(F)c1`, the z-score is -0.024 (inactive) and 1.7 (inactive) in test [1]; 0.92 (inactive) and -0.126 (inactive) in [3]; 0.574 (inactive) and -1.54 (inactive) in test [4]; -0.0619 (inactive) and -1.38 (inactive) in [5]; 0.476 (inactive) and -2.12 (inactive) in test [6]; 0.0996 and 0.266 in [7]. Besides, the z-score was -0.896 (inactive) and -0.237 (inactive) in test [8]; -1.46 (inactive) and 0.42 (inactive) in [9]; -0.436 and 0.271 in test [10]; -0.562 and 0.575 in test [11]; 0.207 and 0.747 in test [12]; -0.804 and -0.172 in test [13]. Moreover, the z-score is -1.11 and 1.1 in test [14]; -0.508 and -1.15 in [15]; -1.48 and -0.00596 in [16]; -1.3 (inactive) and 1.47 (inactive) in test [17]; 0.345 and 0.642 in test [18]; -0.347 and 1.29 in test [19]. Besides, the z-score in test [20] was -0.694 (inactive) and 0.0466 (inactive). Besides, the composite z-score in test [2] is -0.216 and -0.0449.
